The campaign covered roughly 17,000 compounds. About 35 (0.2%) were called active. The sample holds actives, similar compounds and a random draw of the others, so the mix is not that of the screen.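 The calls were made as follows: active = compounds whose four printed spots each show fluorescence over background unusually high for their array block, chance value under 7%; inactive = the rest.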

In the assay the target is Signal transducer and activator of transcription 3 (Homo sapiens) (UniProt P40763). In words: STAT3 binders, primary screen, biochemical, small molecule microarray, single point, set 2 (AID 624138). The following applies: His-STAT3 binding, anti-His fluorescence.
Chain of Signal transducer and activator of transcription 3 (Homo sapiens) (P40763 whole entry, looked up): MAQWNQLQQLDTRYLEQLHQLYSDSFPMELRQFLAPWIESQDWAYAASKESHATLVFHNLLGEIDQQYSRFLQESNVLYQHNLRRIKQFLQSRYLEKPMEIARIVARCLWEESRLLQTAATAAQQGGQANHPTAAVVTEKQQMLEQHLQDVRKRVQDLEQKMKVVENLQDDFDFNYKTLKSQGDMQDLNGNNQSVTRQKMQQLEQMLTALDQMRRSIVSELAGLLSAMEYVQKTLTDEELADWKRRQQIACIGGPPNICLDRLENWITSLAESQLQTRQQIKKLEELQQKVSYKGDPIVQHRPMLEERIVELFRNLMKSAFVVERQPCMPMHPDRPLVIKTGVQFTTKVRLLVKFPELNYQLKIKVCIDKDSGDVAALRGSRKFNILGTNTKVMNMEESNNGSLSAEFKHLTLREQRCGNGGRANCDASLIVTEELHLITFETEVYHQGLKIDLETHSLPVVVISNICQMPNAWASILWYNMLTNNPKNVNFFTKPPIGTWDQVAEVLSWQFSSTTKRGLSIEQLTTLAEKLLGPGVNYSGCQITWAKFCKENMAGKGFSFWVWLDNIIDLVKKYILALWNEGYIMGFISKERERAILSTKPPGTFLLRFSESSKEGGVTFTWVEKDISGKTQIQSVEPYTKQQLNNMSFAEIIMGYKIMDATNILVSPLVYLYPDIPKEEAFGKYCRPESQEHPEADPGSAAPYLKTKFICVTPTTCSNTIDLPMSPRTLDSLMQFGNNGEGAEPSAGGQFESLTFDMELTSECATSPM
`C[C@@H]1CN([C@H](C)CO)C(=O)c2cccc(NS(=O)(=O)c3cn(C)cn3)c2O[C@@H]1CN(C)Cc1ccc(C(F)(F)F)cc1`: the molecule was classed as inactive.

As for `C[C@@H]1CN([C@H](C)CO)C(=O)Cc2cc(NC(=O)CCN3CCOCC3)ccc2O[C@H]1CN(C)Cc1ccncc1`, the molecule was called inactive.

`CN(C)c1nc(Nc2nc3ccccc3[nH]2)nc(N(C)C)n1`: the result was inactive.

With `Cc1noc(C)c1NC(=O)Nc1ccc2c(c1)CC(=O)N([C@H](C)CO)C[C@@H](C)[C@H](CN(C)S(=O)(=O)c1cccs1)O2`, the outcome was inactive.

For `CCCN(C)C[C@@H]1Oc2ncc(C#Cc3ccccc3)cc2C(=O)N([C@H](C)CO)C[C@@H]1C`, the result was inactive.

Take `C[C@@H]1CCCCO[C@@H](CN(C)C(=O)Cc2ccccc2)[C@H](C)CN([C@@H](C)CO)C(=O)c2cc(NC(=O)Nc3ccc(F)cc3)ccc2O1`: the molecule was called inactive.

For `Cc1ccc(-n2c(SCC(=O)c3ccccc3)nnc2-c2ccncc2)cc1C`, the molecule was called inactive.

For the molecule `CC(=O)c1c(C)n(CC(=O)O)c2ccccc12`, the molecule was called inactive.

On to `O=C(NCc1ccccc1)C1=C[C@@H](C2CCCCC2)C[C@@H](OCc2ccc(CO)cc2)O1`, for which the call was active.

As for `C[C@@H]1CCCCO[C@@H](CN(C)Cc2ccc(Cl)c(Cl)c2)[C@@H](C)CN([C@@H](C)CO)C(=O)c2cc(NS(C)(=O)=O)ccc2O1`, the call was inactive.

As for `C[C@@H]1CCCCO[C@@H](CN(C)C(=O)c2ccccc2)[C@H](C)CN([C@@H](C)CO)C(=O)c2cc(NS(=O)(=O)c3cn(C)cn3)ccc2O1`, the outcome was inactive.

On to `C[C@@H]1CC[C@]2(C(=O)O)CC[C@]3(C)C(=CCC4[C@@]5(C)CC[C@H](O)[C@](C)(C(=O)O)C5CC[C@]43C)C2[C@]1(C)O` (stereo partly specified), for which the call was inactive.

On to `C[C@@H]1CN([C@H](C)CO)C(=O)c2cccc(NC(=O)c3ccncc3)c2O[C@@H]1CN(C)S(=O)(=O)c1cn(C)cn1`, for which the outcome was inactive.

In the case of `C[C@@H]1CN([C@@H](C)CO)C(=O)c2cc(NS(C)(=O)=O)ccc2O[C@@H]1CN(C)C`, the outcome was inactive.

In the case of `COc1ccc(OC)c(NC(=O)c2cnn(-c3ccccc3Cl)c2NC(=O)c2ccco2)c1`, the outcome was inactive.

In the case of `Cc1ccc(NC(=O)C(C)N(c2ccc(Cl)cc2)S(C)(=O)=O)c(C)c1` (stereo unspecified), the call was inactive.

As for `C[C@@H]1CN([C@@H](C)CO)C(=O)c2cc(N(C)C)ccc2O[C@@H](C)CCCCO[C@H]1CN(C)C(=O)CCCN(C)C`, the molecule was called inactive.

`C[C@@H]1CCCCO[C@H](CN(C)C(=O)CCC(F)(F)F)[C@H](C)CN([C@H](C)CO)C(=O)c2cc(NS(C)(=O)=O)ccc2O1`: the result was inactive.

As to `C[C@@H]1CCCCO[C@@H](CN(C)C(=O)NC2CCCCC2)[C@H](C)CN([C@H](C)CO)C(=O)c2cc(NS(=O)(=O)c3ccc(Cl)cc3)ccc2O1`, the result was inactive.

On to `Cc1noc(C)c1S(=O)(=O)Nc1ccc2c(c1)C(=O)N([C@@H](C)CO)C[C@@H](C)[C@@H](CN(C)C)O2`, for which the molecule was classed as inactive.

As for `COc1ccc(NC(=O)Nc2ccc3c(c2)C(=O)N([C@@H](C)CO)C[C@@H](C)[C@H](CN(C)S(=O)(=O)c2cccs2)O3)cc1`, the result was inactive.

Take `C[C@@H]1CN([C@@H](C)CO)C(=O)CCCn2nncc2CO[C@@H]1CN(C)Cc1ccccc1`: the molecule was classed as inactive.

Turning to `Cc1noc(C)c1NC(=O)N(C)C[C@@H]1OCCCC[C@@H](C)Oc2ccc(NC(=O)C3CCCCC3)cc2C(=O)N([C@H](C)CO)C[C@@H]1C`, the result was inactive.

As for `CC(C)(O)C(O)COc1c2occc2cc2ccc(=O)oc12` (stereo unspecified), the call was inactive.

Take `COc1ccc(S(=O)(=O)N(C)C[C@@H]2Oc3c(NS(=O)(=O)c4ccccc4)cccc3C(=O)N([C@@H](C)CO)C[C@@H]2C)cc1`: the outcome was inactive.

For the molecule `OC(COc1ccc2ccccc2c1)Cn1cncn1` (stereo unspecified), the molecule was called inactive.

Regarding `COC(=O)c1c(NC(=O)c2cc(-c3ccccn3)nc3c(C)cc(C)cc23)sc(C)c1C`, the result was inactive.

As for `CC[C@@H]1Cc2cc(O)ccc2C2=C1c1ccc(O)cc1C[C@H]2CC`, the call was inactive.

As for `CC(C)NC(=O)Nc1ccc2c(c1)C(=O)N([C@H](C)CO)C[C@H](C)[C@H](CN(C)Cc1ccc(C(=O)O)cc1)OCCCC[C@@H](C)O2`, the result was inactive.

Consider `COC(=O)C1=C[C@H](O[C@@H]2O[C@H](CO)[C@@H](O)[C@H](O)[C@H]2O)C[C@H]2[C@]3(C)C[C@@H](c4ccoc4)OC(=O)[C@H]3CC[C@@]12C`, for which the result was inactive.

Take `Oc1ccc(-c2c(-c3ccccc3)nn3c(C(F)(F)F)cc(C(F)(F)F)nc23)cc1`: the outcome was inactive.

For the molecule `COC(=O)c1ccccc1NC(=O)CNS(=O)(=O)c1cc(Cl)ccc1Cl`, the outcome was inactive.

Consider `C[C@H](CO)N1C[C@H](C)[C@H](CN(C)S(=O)(=O)c2cn(C)cn2)Oc2ccc(N(C)C)cc2C1=O`, for which the call was inactive.

On to `N#Cc1cccc(CSc2nnc(CCCO)n2-c2ccccc2)c1`, for which the outcome was inactive.

Regarding `CC(Oc1ccccc1)C(=O)N[C@@H]1C(=O)N2[C@@H]1SC(C)(C)[C@@H]2C(=O)O` (stereo partly specified), the molecule was classed as inactive.

Regarding `C[C@@H]1CN([C@@H](C)CO)C(=O)CCCn2cc(nn2)CO[C@H]1CN(C)Cc1cccc2c1OCCCO2`, the call was inactive.

Turning to `C[C@@H]1CCCCO[C@H](CN(C)C(=O)C2CCCCC2)[C@@H](C)CN([C@@H](C)CO)C(=O)c2cc(NC(=O)Nc3ccccc3)ccc2O1`, the molecule was called inactive.

`C[C@H](CO)N1C[C@H](C)[C@H](CN(C)C)Oc2c(NS(=O)(=O)c3ccc(Cl)cc3)cccc2C1=O`: the result was inactive.

`Oc1cc(O)c2c(c1)OC(c1ccc(O)c(O)c1)C(O)C2` (stereo unspecified): the call was inactive.

Regarding `Cc1ccc(NC(=O)CSc2ncn[nH]2)c(C)c1`, the outcome was inactive.

On to `Cc1sc2nc(SCC(=O)Nc3ccccc3C(F)(F)F)nc(N)c2c1C`, for which the call was inactive.

Consider `Cn1c(Cc2csc(N)n2)nnc1SC/C=C/c1ccccc1`, for which the molecule was classed as inactive.

Turning to `COc1ccc(S(=O)(=O)N2CCN(c3ccccn3)CC2)cc1N(C)S(=O)(=O)c1ccccc1`, the molecule was called inactive.

On to `C[C@@H]1CCCCO[C@H](CN(C)C(=O)Nc2ccc3c(c2)OCO3)[C@@H](C)CN([C@@H](C)CO)C(=O)c2cc(NC(=O)CCC(F)(F)F)ccc2O1`, for which the call was inactive.

Consider `O=C(CS(=O)(=O)c1ccccc1)Nc1ccc2c(c1)OCCO2`, for which the outcome was inactive.

Consider `C[C@@H]1CCCCO[C@H](CN(C)Cc2ccccc2)[C@H](C)CN([C@@H](C)CO)C(=O)c2cc(NS(=O)(=O)c3ccccc3)ccc2O1`, for which the outcome was inactive.

The record behind these values is PubChem BioAssay AID624138 (Broad Institute, 2012).
